The nature of assay [1]: BSK_CASM3C_SRB: Viability Assessment in the BioMAP Diversity Plus: CASM3C Assay (AID 2283050).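 Also: cells exposed to compound for 24 h.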 As to conditions: primary human coronary artery smooth muscle cells.
Read-out in assay [2]: Thrombomodulin, THBD (gene 7056)
The assay can be described thus: BSK_CASM3C_Thrombomodulin: BioMAP Diversity Plus: CASM3C Assay for Thrombomodulin Biomarker Activity (AID 2283051).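 Also: thrombomodulin protein level measured by ELISA 24 h after dosing.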 Conditions: primary human coronary artery smooth muscle cells; actives raise or lower the signal.

Read-out in assay [3]: Tissue Factor, F3 (gene 2152)
The assay can be described thus: BSK_CASM3C_TissueFactor: BioMAP Diversity Plus: CASM3C Assay for Tissue Factor Biomarker Activity (AID 2283052).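 Also: cell surface tissue factor protein level read by ELISA.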 As to conditions: primary human coronary artery smooth muscle cells; actives raise or lower the signal.

Read-out in assay [4]: Interferon-gamma inducible Protein 10 (IP10), CXCL10 (gene 3627)
The assay can be described thus: BSK_hDFCGF_IP10: BioMAP Diversity Plus: hDFCGF Assay for Interferon-gamma inducible Protein 10 (IP10) Biomarker Activity (AID 2283053). As to conditions: primary human foreskin fibroblasts; actives raise or lower the signal. The essentials:
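Primary human foreskin fibroblasts exposed to chemicals for 24 h. IP-10 measured by ELISA; changes fitted bidirectionally against DMSO baseline.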

Read-out in assay [5]: Urokinase-type plasminogen activator receptor (uPAR), PLAUR (gene 5329)
Briefly: BSK_CASM3C_uPAR: BioMAP Diversity Plus: CASM3C Assay for Urokinase-type plasminogen activator receptor (uPAR) Biomarker Activity (AID 2283054).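 Also: cell-surface uPAR protein level quantified by ELISA.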 As to conditions: primary human coronary artery smooth muscle cells; actives raise or lower the signal.

Read-out in assay [6]: Vascular cell adhesion molecule 1 (VCAM1), VCAM1 (gene 7412)
Briefly: BSK_CASM3C_VCAM1: BioMAP Diversity Plus: CASM3C Assay for Vascular cell adhesion molecule 1 (VCAM1) Biomarker Activity (AID 2283055).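 Also: VCAM-1 protein level quantified by ELISA on the cells.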 Conditions: primary human coronary artery smooth muscle cells; actives raise or lower the signal.

Read-out in assay [7]: Collagen III, COL3A1 (gene 1281)
Briefly: BSK_hDFCGF_CollagenIII: BioMAP Diversity Plus: hDFCGF Assay for Collagen III Biomarker Activity (AID 2283056). Conditions: primary human foreskin fibroblasts; actives raise or lower the signal. The method, boiled down: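 Human foreskin fibroblast primary cultures sampled 24 h after dosing; Collagen III quantified by ELISA. Signal fitted bidirectionally against DMSO baseline.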

Read-out in assay [8]: Epidermal growth factor receptor (EGFR), EGFR (gene 1956)
Briefly: BSK_hDFCGF_EGFR: BioMAP Diversity Plus: hDFCGF Assay for Epidermal growth factor receptor (EGFR) Biomarker Activity (AID 2283057). Conditions: primary human foreskin fibroblasts; actives raise or lower the signal. The essentials:
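Primary human foreskin fibroblasts (hDFCGF system), sampled 24 h after dosing; EGFR quantified by ELISA. Bidirectional fit relative to DMSO baseline; SRB total-protein staining in parallel cultures for cytotoxicity.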

Read-out in assay [9]: Interleukin-8 (IL8), CXCL8 (gene 3576)
The assay can be described thus: BSK_hDFCGF_IL8: BioMAP Diversity Plus: hDFCGF Assay for Interleukin-8 (IL8) Biomarker Activity (AID 2283058). As to conditions: primary human foreskin fibroblasts; actives raise or lower the signal. The essentials:
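Primary human foreskin fibroblasts (hDFCGF system) dosed with chemical; IL-8 measured by ELISA 24 hours later. Bidirectional curve fitting relative to DMSO baseline; cytotoxicity tracked in parallel cultures by SRB total protein staining.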

Assay [10] is described as follows: BSK_hDFCGF_Proliferation: Cell Proliferation Assessment in the BioMAP Diversity Plus: hDFCGF Assay (AID 2283059).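 Also: curves fitted for both rise and fall of signal versus DMSO baseline.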 As to conditions: primary human foreskin fibroblasts. The essentials: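 Steps: dose primary human dermal fibroblasts (foreskin); […] fix in 10% TCA; stain with 0.1% SRB; read 560 nm; fit gain or loss of signal against DMSO.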
The nature of assay [11]: BSK_hDFCGF_SRB: Viability Assessment in the BioMAP Diversity Plus: hDFCGF Assay (AID 2283061).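 Also: cells exposed to compound for 24 h before the read.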 As to conditions: primary human foreskin fibroblasts. The method, boiled down:
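Human foreskin fibroblasts in 96-well plates were treated 24 h. Total protein was measured by 0.1% SRB staining after 10% TCA fixation, read at 560 nm. Data were fitted bidirectionally against DMSO.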

Read-out in assay [12]: TIMP metallopeptidase inhibitor 1 (TIMP1), TIMP1 (gene 7076)
The assay can be described thus: BSK_hDFCGF_TIMP1: BioMAP Diversity Plus: hDFCGF Assay for TIMP metallopeptidase inhibitor 1 (TIMP1) Biomarker Activity (AID 2283062). Conditions: primary human foreskin fibroblasts; actives raise or lower the signal. The method, boiled down: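 Human foreskin fibroblast primary cultures dosed for 24 h; secreted/surface TIMP-1 quantified by ELISA. Bidirectional curve fitting against DMSO baseline; cytotoxicity tracked in parallel cultures by SRB total-protein staining.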

Read-out in assay [13]: Matrix Metallopeptidase 1 (MMP1), MMP1 (gene 4312)
The assay can be described thus: BSK_hDFCGF_MMP1: BioMAP Diversity Plus: hDFCGF Assay for Matrix Metallopeptidase 1 (MMP1) Biomarker Activity (AID 2283064). Conditions: primary human foreskin fibroblasts; actives raise or lower the signal. The method, boiled down: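 Primary human foreskin fibroblasts exposed to chemicals for 24 h; MMP1 measured by ELISA. Cytotoxicity tracked by SRB staining in parallel cultures; bidirectional fit relative to DMSO.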

Read-out in assay [14]: Vascular cell adhesion molecule 1 (VCAM1), VCAM1 (gene 7412)
Briefly: BSK_hDFCGF_VCAM1: BioMAP Diversity Plus: hDFCGF Assay for Vascular cell adhesion molecule 1 (VCAM1) Biomarker Activity (AID 2283065).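 As to AC50: VCAM-1 protein level quantified by ELISA after 24 h chemical exposure.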 As to conditions: primary human foreskin fibroblasts; actives raise or lower the signal. The method, boiled down:
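Human foreskin fibroblast primary cells dosed with chemical, VCAM-1 measured by ELISA at 24 h. Bidirectional curve fitting relative to DMSO as negative control/baseline.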

Read-out in assay [15]: Plasminogen activator inhibitor-1 (PAI1), SERPINE1 (gene 5054)
Briefly: BSK_hDFCGF_PAI1: BioMAP Diversity Plus: hDFCGF Assay for Plasminogen activator inhibitor-1 (PAI1) Biomarker Activity (AID 2283066). Conditions: primary human foreskin fibroblasts; actives raise or lower the signal. The essentials:
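Human foreskin fibroblast primary cells, 24 h chemical exposure; PAI-1 measured by ELISA. Bidirectional fitting relative to DMSO; parallel cultures stained with SRB for total protein to flag overt cytotoxicity.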

Read-out in assay [16]: Intercellular Adhesion Molecule 1 (ICAM1), ICAM1 (gene 3383)
Briefly: BSK_KF3CT_ICAM1: BioMAP Diversity Plus: KF3CT Assay for Intercellular Adhesion Molecule 1 (ICAM1) Biomarker Activity (AID 2283067). As to conditions: primary human keratinocytes with fibroblasts; actives raise or lower the signal. The method, boiled down: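 Human keratinocyte–foreskin fibroblast co-culture was treated for 24 h. Cell-surface ICAM-1 was quantified by ELISA, fitted bidirectionally relative to DMSO. Cytotoxicity was checked in parallel cultures by SRB total-protein staining.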

Read-out in assay [17]: Interferon-gamma inducible Protein 10 (IP10), CXCL10 (gene 3627)
Briefly: BSK_KF3CT_IP10: BioMAP Diversity Plus: KF3CT Assay for Interferon-gamma inducible Protein 10 (IP10) Biomarker Activity (AID 2283068). As to conditions: primary human keratinocytes with fibroblasts; actives raise or lower the signal. The method, boiled down: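 KF3CT co-culture (keratinocytes + foreskin fibroblasts), 24 h compound, IP-10 by ELISA; bidirectional fit vs DMSO baseline.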

Assay [18] is described as follows: BSK_KF3CT_SRB: Viability Assessment in the BioMAP Diversity Plus: KF3CT Assay (AID 2283069).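 Also: total protein by sulforhodamine B staining as a cytotoxicity measure; read 24 h after compound addition; fitted for both signal gain and loss against DMSO baseline.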 Conditions: primary human keratinocytes with fibroblasts. The method, boiled down:
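Human keratinocyte and foreskin fibroblast co-culture exposed to chemical for 24 h. Total protein measured in parallel cultures by 0.1% sulforhodamine B staining after 10% TCA fixation, read at 560 nm; bidirectional fit relative to DMSO.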

Calls of active or inactive are those of the source. The calls were made as follows: active = hit-call score of the fitted dose curve at least 0.9, where 1 is the maximum; inactive = score below 0.9.

Turning to `CON(C)C(=O)Nc1ccc(Cl)c(Cl)c1`, the outcome in assay [1], in [2], in assay [3], in [4], in [5] and in assay [6] was inactive. Further, the result in [7], in assay [8], in [9], in [10], in [11] and in assay [12] was inactive. Besides, the result in assay [13], in assay [14], in assay [15], in assay [16], in [17] and in [18] was inactive.
For orientation: AC50 means the concentration at which the activity in the assay is half-maximal. On to `CCOc1cc(Oc2ccc(C(F)(F)F)cc2Cl)ccc1[N+](=O)[O-]`, for which the outcome in [1], in [2], in assay [3], in assay [5], in assay [6] and in assay [9] was inactive. Further, the result in assay [11], in [12], in assay [14], in [16], in assay [17] and in assay [18] was inactive. Besides, the AC50 in assay [4] was 6.48 µM (active); in assay [7], 12.9 µM (active); in [8], 14.2 µM (active); in assay [10] it was 10.6 µM (active); in assay [13], 2.89 µM (active); in assay [15] it was 5.49 µM (active).
With `Cc1c(F)c(F)c(COC(=O)C2C(/C=C(\Cl)C(F)(F)F)C2(C)C)c(F)c1F` (stereo not given), the outcome in assay [1], in assay [3], in assay [4], in assay [5], in assay [6] and in assay [7] was inactive. The outcome in assay [8], in [9], in assay [11], in assay [12], in [14] and in assay [15] was inactive. Moreover, the result in [16], in assay [17] and in assay [18] was inactive. Moreover, the AC50 was 14 µM (active) in assay [2], 10.8 µM (active) in assay [10] and 1.22 µM (active) in [13].
In the case of `CCNc1nc(Cl)nc(NCC)n1`, the outcome in assay [1], in assay [2], in assay [3], in assay [4], in [5] and in assay [6] was inactive. Also, the outcome in [7], in assay [8], in assay [9], in assay [10], in assay [11] and in assay [12] was inactive. Also, the result in assay [13], in assay [14], in [15], in [16], in assay [17] and in assay [18] was inactive.
Take `CCOP(=S)(OCC)SCn1c(=O)oc2cc(Cl)ccc21`: the result in assay [1], in assay [3], in [4], in assay [5], in [6] and in assay [8] was inactive. The outcome in assay [9], in assay [11], in [12], in assay [17] and in assay [18] was inactive. Also, the AC50 in [2] is 19.9 µM (active); in assay [7], 20 µM (active); in assay [10] it was 15.5 µM (active); in assay [13] it was 2.15 µM (active); in assay [14] it was 15.6 µM (active); in assay [15], 13.8 µM (active). For the same compound, in [16], the AC50 is 7.36 µM (active).
For the compound `Cc1cc(Cl)ccc1OCC(=O)O`, the outcome in [1], in assay [2], in assay [3], in [4], in [5] and in assay [6] was inactive. The outcome in assay [7], in assay [8], in assay [9], in assay [10], in assay [11] and in assay [12] was inactive. The outcome in assay [13], in assay [14], in assay [15], in assay [16], in [17] and in [18] was inactive.
Take `O=C(Nc1ccccc1)Nc1ccnc(Cl)c1`: the result in assay [1], in assay [2], in [3], in assay [4], in [5] and in assay [6] was inactive. The result in [7], in assay [9], in assay [10], in assay [11], in assay [12] and in [13] was inactive. In addition, the result in [14], in assay [15], in assay [16], in [17] and in [18] was inactive. In addition, the AC50 in [8] is 0.148 µM (active).
As for `CCOC(=O)CC(SP(=S)(OC)OC)C(=O)OCC` (stereo not given), the result in assay [1], in assay [2], in assay [3], in assay [4], in [5] and in assay [6] was inactive. The outcome in [7], in assay [8], in [9], in assay [10], in assay [11] and in assay [12] was inactive. Besides, the result in [13], in assay [14], in [15], in assay [16], in [17] and in [18] was inactive.
Regarding `N#CC(CCc1ccc(Cl)cc1)(Cn1cncn1)c1ccccc1` (stereo not given), the result in assay [1], in assay [2], in assay [3], in [4], in assay [5] and in assay [6] was inactive. In addition, the outcome in [7], in assay [8], in assay [9], in assay [11], in assay [12] and in assay [13] was inactive. For the same compound, the outcome in assay [14], in assay [15], in [16], in assay [17] and in assay [18] was inactive. In addition, in [10], the AC50 was 1.78 µM (active).
As to `CCCCNC(=O)n1c(NC(=O)OC)nc2ccccc21`, the outcome in assay [1], in assay [3], in assay [5], in assay [6], in assay [7] and in assay [8] was inactive. In addition, the outcome in [9], in assay [11], in [12], in assay [14], in assay [15] and in assay [16] was inactive. The outcome in assay [17] and in [18] was inactive. The AC50 in [2] was 17.4 µM (active); in assay [4], 33.8 µM (active); in assay [10] it was 15 µM (active); in [13], 11.3 µM (active).
